Bioassay records deposited in PubChem by National Center for Advancing Translational Sciences (NCATS).
In the library only some 2.3% were active in any assay of this set; here they are far more common.
Nrf2 activator – qHTS of Nrf2 Activators; Potency, µM (titrated, usually from 46.1 µM), most hits filed as activators; AREc32 ARE-luciferase reporter (MCF7-derived line), luminescence, 24 h; AID 624171, 2012; 410,000 compounds, 0.31% hits; note: nearly all actives have a fitted effect of over 65% in size
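AREc32_Fluc, 1000 cells/well, OPTI-MEM + 5% FBS, o/n 37 deg C 5% CO2; 23 nL cpd by pin tool, 24 hr; Steady-Glo 30 min RT, luminescence.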
Nrf2 inh – Nrf2 qHTS screen for inhibitors. A549 ARE-Fluc reporter, luciferase luminescence, 18-24 h. Potency, µM (highest dose often 46 µM), hits mostly inhibitors. 360,000 compounds, 2.1% hits. AID 504444, 2011; note: nearly all actives have a fitted effect of over 60% in size
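Nrf2 activity is the BugLite luminescence, read 15 min after reagent at room temperature, following CellTiter-Fluor cytotoxicity readout (30 min, 37C). Compound titrations were applied for 18-24 h to 5000 A549 ARE_Fluc cells/well in 5% FBS OPTI-MEM.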
mIDH1 inhibitor – qHTS for Inhibitors of mutant isocitrate dehydrogenase 1 (IDH1): qHTS; 390,000 compounds, 0.093% hits; Isocitrate dehydrogenase [NADP] cytoplasmic (Homo sapiens), O75874; IDH1-R132H enzyme, NADPH consumption, diaphorase/resazurin fluorescence; Potency, µM (highest dose often 76.6 µM), hits mostly inhibitors; note: nearly all actives have a fitted effect of over 65% in size
Target sequence (O75874 whole entry R132H, stated change not applied): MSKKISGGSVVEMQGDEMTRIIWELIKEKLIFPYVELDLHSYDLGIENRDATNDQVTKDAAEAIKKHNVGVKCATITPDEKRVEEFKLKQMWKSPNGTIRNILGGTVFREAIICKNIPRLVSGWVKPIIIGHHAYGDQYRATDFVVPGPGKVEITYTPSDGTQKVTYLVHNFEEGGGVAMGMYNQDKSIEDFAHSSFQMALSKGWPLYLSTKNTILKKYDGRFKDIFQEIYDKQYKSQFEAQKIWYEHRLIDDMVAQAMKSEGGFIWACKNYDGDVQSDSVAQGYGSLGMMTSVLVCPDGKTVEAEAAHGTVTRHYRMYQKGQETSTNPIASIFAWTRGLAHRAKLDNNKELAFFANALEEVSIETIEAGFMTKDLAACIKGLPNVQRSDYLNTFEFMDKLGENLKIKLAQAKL
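IDH1-R132H (0.5 ug/mL dispensed) in pH 7.5 Tris buffer was preincubated 30 min with compound, then given a substrate mix of 0.016 mM NADPH and 2 mM alpha-KG for 80 min at room temperature; remaining NADPH was read by diaphorase/resazurin fluorescence.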
Giardia killer – Small Molecules that selectively kill Giardia lamblia: qHTS | Giardia lamblia trophozoite viability | activity change, % at 7.66 µM, hits read low | 340,000 compounds, 0.15% hits | AID 540267, 2011; in the data active = activity change below about -80%; inconclusive = between about -30% and that limit;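 note: parasites exposed to compound for two days anaerobically before the ATP read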
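Giardia lamblia trophozoites (100 cells/well) were incubated with compounds for 48 h at 37 deg C under anaerobic conditions. Viability was read as ATP content by one-step luminescence after 15-30 min at room temperature.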
A549 tox – Nrf2 qHTS screen for inhibitors: counterscreen for cytotoxicity; A549 ARE-Fluc cells, CellTiter-Fluor viability, 18-24 h; AID 504648, 2011; Potency, µM (doses to about 46 µM), usual class: inhibitors; 390,000 compounds, 0.16% hits
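Cytotoxicity counterscreen: CellTiter-Fluor fluorescence was measured in A549 ARE_Fluc cells after 18-24 h of compound exposure in a concentration series. The subsequent BugLite luminescent read reports ARE-luciferase activity.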
Apoferritin bind – qHTS Assay for Identification of Novel General Anesthetics. Potency, µM (doses to about 77.5 µM), actives largely listed as inhibitors. 350,000 compounds, 0.074% hits. apoferritin/1-aminoanthracene competitive binding, fluorescence; note: nearly all actives have a fitted effect of over 20% in size
Target sequence (P02791 2-175 limits assumed): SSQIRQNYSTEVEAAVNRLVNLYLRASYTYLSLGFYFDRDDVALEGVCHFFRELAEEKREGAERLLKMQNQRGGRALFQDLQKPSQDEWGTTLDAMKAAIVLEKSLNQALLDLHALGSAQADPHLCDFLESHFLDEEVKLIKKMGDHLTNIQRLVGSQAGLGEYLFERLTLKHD
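Horse-spleen apoferritin (10 uM) was mixed with 50% saturated 1-aminoanthracene in PBS, exposed to compounds for 10 min at room temperature, and read for fluorescence (ex 380 nm, em 535 nm). Competitive displacement was fitted with a four-parameter Hill equation.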
Each line names hits and unclear results; the compound was inactive in the other large screens; ! = not active in a repeat. Unless noted, calls come from the whole dose curve; as a rule, active = well fitted curve in the direction sought with a large enough effect; inconclusive = small, poorly fitted or top-dose-only effect, or another doubt; inactive = no such curve, though single readings can be large; an effect the other way counts as inactive or inconclusive.

COc1ccc2c(c1)CC/C(=C/c1ccncc1)C2=O	Nrf2 activator 22µM
OC[C@@H]1O[C@H](O)[C@H](O)[C@@H](O)[C@@H]1O	none (no result: Nrf2 activator, Nrf2 inh, mIDH1 inhibitor, Giardia killer, A549 tox)
CCCc1cc(=O)[nH]c(Nc2ccccc2O)n1	Nrf2 activator 11µM (no result: Giardia killer)
Cc1c(C(C)C)c(=O)n(-c2ccc(S(=O)(=O)NC3CCCCC3)cc2)n1C	Nrf2 inh 15µM
O=C(NC(=S)Nc1cccc(Cl)c1N1CCCCC1)c1cccs1	A549 tox inconclusive, Apoferritin bind inconclusive (no result: Nrf2 inh)
CCOc1ccc(C(=O)C(CCC(CN(C)C)C(=O)c2ccc(OCC)cc2)CN(C)C)cc1 (configuration not stated)	Nrf2 activator inconclusive, Nrf2 inh inconclusive, A549 tox inconclusive
COc1ccc(-c2onc(C)c2C)cc1S(=O)(=O)N(C)Cc1ccccc1	Nrf2 inh 18µM (no result: Giardia killer)
O=C(Nc1ccc(F)cc1)C1CCN(c2nc3ccccc3nc2C(F)(F)F)CC1	none (no result: Giardia killer)
COc1ccc(Cl)cc1NC(=O)CSc1nnc2[nH]c(=O)cc(-c3ccccc3)n12	none (no result: Nrf2 inh, Giardia killer)
O=S(=O)(c1ccccc1)N1CCN(Cc2ccccc2C(F)(F)F)CC1	none
O=S(=O)(Nc1ccc2c(c1)nc1n2CCN(Cc2ccccc2)C1)c1ccccc1	Nrf2 inh inconclusive
Fc1ccc(C(c2nnc(-c3ccccc3)o2)N2CCN(c3ccccc3)CC2)c(Cl)c1 (configuration not stated)	Nrf2 inh inconclusive (no result: Giardia killer)
Cc1cccc(Oc2cc(NC(=O)c3ccccc3)cc([N+](=O)[O-])c2)c1	Nrf2 inh 13µM, A549 tox inconclusive, Apoferritin bind inconclusive
Cn1c(=O)n(C)c2cc(NS(=O)(=O)c3ccccc3)c(NCc3ccccc3)cc21	Nrf2 activator 13µM, Nrf2 inh inconclusive (no result: Giardia killer)
Cc1ccc(C2(C)CC(C)(C)N(C(=O)CSc3nnc(C)s3)c3ccccc32)cc1 (configuration not stated)	Nrf2 inh 21µM, A549 tox inconclusive
CN(CCc1ccccc1)C(=O)c1cccc(NC(=O)Cc2cccc(NC(=O)C3CCCN(C(=O)C4CCCCC4)C3)c2)c1 (configuration not stated)	Nrf2 inh inconclusive (no result: Apoferritin bind)
Cc1nn(Cc2c(F)c(F)c(F)c(F)c2F)c(C)c1NC(=O)c1cccc(COc2ccccc2Cl)c1	none (no result: Nrf2 inh)
Cc1ccc2c(c1)c(C)cc[n+]2Cc1ccccc1	Nrf2 inh inconclusive
CCCCC(=O)N1c2ccccc2C(C)(c2ccccc2)CC1(C)C (configuration not stated)	none (no result: Giardia killer)
Cc1c(C(C)C)c(=O)n(-c2ccc(S(=O)(=O)NCc3ccccc3)cc2)n1C	Nrf2 inh 7.3µM
CC(C)(C)C1CCc2c(sc(NC(=O)CCC(=O)O)c2C(=O)Nc2ccccc2C(F)(F)F)C1 (configuration not stated)	Nrf2 inh 18.4µM, mIDH1 inhibitor inconclusive, A549 tox inconclusive, Apoferritin bind inconclusive (no result: Giardia killer)
COc1ccc2c(c1)C(=O)CCC2c1ccccc1 (configuration not stated)	none
COC(=O)CC1(C(=O)OC)Oc2ccc(Br)cc2C(=O)N1c1ccc(Br)cc1Cl (configuration not stated)	Nrf2 inh 16µM
CC(=O)Nc1ccc(C2C(C)CCC3C(=O)N4C(CCC(C)[C@@H]4c4ccc(NC(C)=O)cc4)C(=O)N32)cc1 (some centres not stated)	none (no result: Nrf2 activator, Nrf2 inh, mIDH1 inhibitor, Giardia killer, A549 tox)
Cc1ccc(C(=O)c2coc3cc([N+](=O)[O-])c(O)c([N+](=O)[O-])c23)cc1	Nrf2 inh inconclusive, Giardia killer inconclusive, A549 tox 21µM
Cc1cccc(OCC(=O)Nc2ccncc2)c1C	Nrf2 inh 7.3µM
Cc1ccc(S(=O)(=O)N2CCCCC2CCNC(=O)C(=O)NCc2cccnc2)cc1 (configuration not stated)	none (no result: Apoferritin bind)
COC(=O)C1CCN(c2csc3ccc(Cl)cc3c2=O)CC1	none (no result: Nrf2 inh, Giardia killer)
Cn1c(=O)n(C)c2cc([N+](=O)[O-])c(N3CCN(S(=O)(=O)c4ccc5ccccc5c4)CC3)cc21	Nrf2 inh 5.8µM
CCc1ccc(C(=O)Cn2ncc(Cl)c(Cl)c2=O)cc1	Nrf2 activator 10µM, Apoferritin bind inconclusive
CCc1ccccc1NC(=S)NCCSc1ccc(Cl)cc1	Nrf2 inh 23µM, A549 tox inconclusive
CC(CNC(=O)CC[C@H]1O[C@@H](n2ccc(=O)[nH]c2=O)[C@H](O)[C@@H]1O)c1ccccc1 (some centres not stated)	none (no result: Nrf2 inh, mIDH1 inhibitor, Giardia killer, A549 tox, Apoferritin bind)
Cc1ccc(C)c(N2CCN(C(=O)c3ccc(Cn4c(=O)[nH]c5ccccc5c4=O)cc3)CC2)c1	Nrf2 inh 7.31µM
Cc1cc(N2CCCC2)ccc1NC(=O)COc1cccc(C(F)(F)F)c1	Nrf2 inh 5.8µM
COc1ccc(F)cc1-c1cc(NC=O)c2ncc(-c3cc(OC)c(OC)c(OC)c3)n2c1	none (no result: Nrf2 inh, mIDH1 inhibitor, Giardia killer, A549 tox, Apoferritin bind)
Cn1nnnc1Sc1ncnc2scc(-c3ccccc3F)c12	Nrf2 inh inconclusive (no result: Nrf2 activator, mIDH1 inhibitor, Giardia killer, Apoferritin bind)
Cc1ccc(CCNC(=O)c2cc3c(s2)-c2ccccc2OC3)cc1	Nrf2 inh 18µM, A549 tox inconclusive
Cc1nc(C)c(C(=O)Nc2ncc([N+](=O)[O-])s2)o1	Nrf2 inh inconclusive, Giardia killer -88
O=[N+]([O-])C(/C=C(\Cl)[N+](=O)[O-])=C(N1CCCCC1)N1CCCCC1	Giardia killer -82, A549 tox 23µM
CCN(C1CCCCC1)S(=O)(=O)c1ccc(S(=O)(=O)NCCc2ccncc2)cc1	Apoferritin bind inconclusive
CCOC(=O)N1C(C)CN(/[N+]([O-])=N/Oc2ccc([N+](=O)[O-])cc2[N+](=O)[O-])CC1C (configuration not stated)	Giardia killer inconclusive (no result: Nrf2 activator, mIDH1 inhibitor)
S=C(Nc1ccc(Nc2ccccc2)cc1)NC1CCCCCC1	Nrf2 inh 18µM, A549 tox inconclusive
CC(C)CNC(=O)C1(C)CCCN1C(=O)C(C)(C)Oc1ccc(Cl)cc1 (configuration not stated)	none (no result: Nrf2 inh, mIDH1 inhibitor, Giardia killer, A549 tox, Apoferritin bind)
Cc1ccc(C)c(NC(=S)NCCSc2ccc(Cl)cc2)c1	A549 tox inconclusive
O=C(/C=C/c1ccco1)N1CCc2ccccc21	Nrf2 activator inconclusive, Nrf2 inh inconclusive, Giardia killer inconclusive
